# Experimental data reported in PubChem BioAssay AID1272365 (Small Molecule Screening Facility, UW Madison, 2018).
# Several values for one entry are separate records, joined by “and”; a condition that tells them apart may be missing. Equal entries are not always repeated. Screen size: about 430,000 compounds; about 2,600 (0.6%) were called active. Rule as the data show it: active = inhibition mostly above about 37% (no sharp cut-off); inactive = mostly below about 20%. This excerpt belongs to a sample that is enriched for actives.
# Test system: PriA–SSB C-terminal tail interaction (Klebsiella pneumoniae)
# Test: blocks PriA binding to SSB C-terminal tail, primary screen, biochemical, AlphaScreen (AID 1272365);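 also: plate controls were negative control peptide for no effect and reference peptide for full effect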
# Settings: AlphaScreen SSBct-PriA binding, biotinylated peptide; at 33 µM, stronger effect = higher value
row,SMILES,inhibition
1,Cc1noc(CNC(=O)NCc2cccs2)n1,-6% (inactive)
2,CN(C)c1ccc(/C=N\NC(=O)c2ccccc2O)cc1,-18% (inactive)
3,CC(NC(=O)c1ccco1)C(=O)Nc1nc(-c2ccccn2)cs1 (stereo not drawn),74.4% (active)
4,Cc1cc(-c2nnc(NC(=O)C(c3ccccc3)c3ccccc3)o2)nn1C,85% (active)
5,O=C(NC[C@H]1CCCN1c1ccccc1)c1cc(-c2ccco2)[nH]n1,47% (active)
6,COc1cc(CO)ccc1OCC(=O)Nc1cccc2ccccc12,-4.4% (inactive)
7,O=C(NCc1ccc2c(c1)OCO2)c1csc(Nc2ccccc2)n1,0% (active)
8,CC(=O)c1c(C)n(-c2ccc(N(C)C)cc2)c2ccc(OCC(N)=O)cc12,-18.2% (inactive)
9,O=C(c1ccc(-n2cccc2)cc1)N1CCC[C@H](Cc2nc(-c3ccsc3)no2)C1,31% (active)
10,Cc1ccc(NC(=O)CSc2cccc3cccnc23)c(C)c1,79.3% (active)
11,CCc1cc(=O)[nH]c2nnc(SCC#N)n12,-14% (inactive)
12,O=C(NCC1(c2ccsc2)CCCC1)Nc1cccs1,53% (active)
13,CCN(CC)c1ccc(C=NNS(=O)(=O)c2cccc([N+](=O)[O-])c2)cc1,46.5% (active)
14,O=C(COc1ccc(Cl)cc1Cl)Nc1nnc(C2CCCO2)o1 (stereo not drawn),63% (active)
15,COc1ccc(OC)c(Nc2nc(CC(=O)N3CCc4ccccc43)cs2)c1,12% (inactive)
16,N#CC1=C(N)Oc2c(ccc3cccnc23)C1c1ccncc1 (stereo not drawn),65.3% (active)
17,CCOc1ccc(NC(=O)CCS(=O)(=O)c2cccc3nsnc23)cc1,-12% (inactive)
18,O=[N+]([O-])c1ccccc1NN=Cc1cccc(O)c1O,0.72% (inactive)
19,CCC(=O)Nc1c(C)nc2scc(C)n2c1=O,13% (inactive)
20,CCCCOC(=O)NCN1C(=O)C2C3C=CC(C3)C2C1=O (stereo not drawn),9.26% (inactive)
21,O=C(Cc1ccc(F)cc1)NCC1(c2ccsc2)CCCC1,-6% (inactive)
22,CC1=NN(CCN2CCN(c3ccc(F)cc3)CC2)c2nc3c(c(=O)n(C)c(=O)n3C)n2C1,6% (inactive) and -7% (inactive)

row,SMILES,inhibition
1,O=C(CSc1nc2c(c(=O)[nH]1)CN(Cc1ccc(F)cc1)CC2)Nc1ccc(F)c(Cl)c1,0% (inactive)
2,CCc1ccc(S(=O)(=O)NN=Cc2ccc3c(c2)OCO3)cc1,-15.4% (inactive)
3,Cc1cccc(-n2cnc(C(=O)NNC(=S)Nc3ccccc3)c2)n1,66.5% (active)
4,C=CCn1c(N=Cc2ccc(OC)cc2)nc2ccccc21,10.8% (inactive)
5,COc1ccc(S(=O)(=O)N2CCOCC2)cc1NC(=O)CSc1ncnc2ccccc12,-9.78% (inactive)
6,O=C(Nc1cc2ccccc2cc1NC(=O)c1ccc(N2C(=O)CCC2=O)cc1)c1ccc(N2C(=O)CCC2=O)cc1,0% (inactive)
7,CS(=O)(=O)N1CCC(CNC(=O)c2ccc(OC(F)(F)F)cc2)CC1,-25% (inactive)
8,O=C(c1cc(-c2cccs2)on1)N1CCC[C@H](Cc2nc(-c3ccsc3)no2)C1,3% (inactive)
9,N#C/C(=C\N1CCC(C(N)=O)CC1)C(=O)NCCc1ccccc1,-13% (inactive)
10,Cc1ccc(C=NNC(=O)c2cccc(S(=O)(=O)Nc3cccc(Cl)c3)c2)o1,-6.77% (inactive)
11,Cc1nc2nc(COc3ccccc3)[nH]n2c(=O)c1C,-10.1% (inactive)
12,O=C(NCCc1ccoc1)C(=O)Nc1ccc(F)cc1F,8% (inactive)
13,CCCCOCCCn1c(NS(=O)(=O)c2ccccc2)c(S(=O)(=O)c2ccc(C)cc2)c2nc3ccccc3nc21,67.3% (active)
14,O=C(Cn1c(C2CC2)nc2c(cnn2-c2ccccc2)c1=O)Nc1cccc(Cl)c1,2% (inactive)
15,Cc1cc(C)c2nc(N(CCn3cccn3)C(=O)c3cc4ccccc4o3)sc2c1,-1% (inactive)
16,Cc1c(CCOC(=O)C23CC4CC(CC(C)(C4)C2)C3)sc[n+]1Cc1ccc([N+](=O)[O-])cc1,39% (active)
17,Cc1cc(C(=O)OCC(=O)NCc2ccco2)c(C)n1-c1ccccc1,-5.93% (inactive)
18,CCOC(=O)c1ccc(NC(=O)c2cc(=O)[nH]cn2)cc1,-18% (inactive)
19,CC(=O)N(C)c1ccc(OC[C@@H](O)CN(c2ccc(C)cc2)S(=O)(=O)c2ccc(C)cc2)cc1,-17% (inactive)
20,COc1ccc(-c2noc(CN3N=NC4C(=O)N(c5ccc(C)c(F)c5)C(=O)C43)n2)c(OC)c1 (stereo not drawn),6% (inactive)
21,O=C(c1ccc(=O)[nH]n1)N1CCCC(Cc2nc(-c3ccsc3)no2)C1 (stereo not drawn),-8% (inactive)
22,Oc1c(CN2CCCC2)cc(Cl)c2cccnc12,103% (inactive)

row,SMILES,inhibition
1,Cc1onc(-c2ccccc2Cl)c1C(=O)NCCCS(=O)(=O)N1CCN(c2ccccn2)CC1,-12% (inactive)
2,CCCCOCCCn1c(NS(=O)(=O)c2ccc3ccccc3c2)c(S(=O)(=O)c2ccc(C)cc2)c2nc3ccccc3nc21,59.9% (active)
3,CCOc1ccc(-c2ccc(=O)n(CCNC(=O)C3CC3)n2)cc1,6% (inactive)
4,COc1ccccc1NC(=O)CC(C)=NNC(=O)c1ccccn1,-3.2% (inactive)
5,O=C(O)CNC(=O)CN1C(=O)S/C(=C\C=C\c2ccccc2)C1=O,-12% (inactive)
6,Cc1ccc(Nc2nc(-c3ccccn3)cs2)cc1C,108% (active)
7,Cc1cccc(-n2cc(-c3ccccc3)c3c(Nc4ccc(Oc5ccc(Cl)cc5)cc4)ncnc32)c1,-17% (inactive)
8,Cc1cc(OCC(=O)NCCc2ccccc2)ccc1C(C)C,-16% (inactive) and -56% (inactive)
9,O=C(NCCc1ccccc1)c1csc(Nc2ccccc2)n1,7% (inactive)
10,O=S(=O)(NCc1cc(C2CC2)n(C2CCCC2)n1)c1ccc(Br)s1,-11% (inactive)
11,Cc1oc2ccc(OCc3ccccc3)cc2c1C(=O)NCc1ccco1,-4% (inactive)
12,CCOc1ccc2nc(N(CCN(C)C)C(=O)c3ccc4ccccc4c3)sc2c1,14.2% (inactive) and 45% (active)
13,O=S(=O)(Cc1ccccc1)N1CCN(c2cc(-n3cccc3)ncn2)CC1,6% (inactive)
14,CCCN1CCCc2cc(CCNC(=O)C(=O)Nc3ccc(OC(F)(F)F)cc3)ccc21,-6% (inactive)
15,COCCN1CCCc2ccc(NC(=O)c3cccc(OC)c3)cc21,53% (inactive)
16,COCCCNC(=O)c1ccc2c(c1)ncn2-c1ccccc1OC,-10.8% (inactive)
17,Cc1ccc(C(=O)N/C(=C\c2cccs2)C(=O)NCCc2ccccn2)cc1C,-25.3% (inactive)
18,COc1ccc(OCC(O)CNc2ccc(C)cc2)cc1 (stereo not drawn),36% (active)
19,CCOc1ccc2nc(N(Cc3ccncc3)C(=O)Cc3ccc(F)cc3)sc2c1,13% (inactive)
20,CSc1ccc(NC(=O)c2ccccc2F)nn1,2% (inactive)
21,CN1CCN(c2nc3ccc(NC(=O)c4ccc5c(c4)OCO5)cc3s2)CC1,-2% (inactive)
22,Cn1ccc(C(=O)Nc2ccc(F)cc2)n1,8% (inactive)

row,SMILES,inhibition
1,COc1ccc(CCN2COc3ccc4c(c3C2)O/C(=C\c2ccco2)C4=O)cc1OC,3% (inactive)
2,COc1ccc(CCNS(=O)(=O)c2cccc([N+](=O)[O-])c2)cc1,0.99% (inactive)
3,O=C(COc1ccccc1[N+](=O)[O-])NC1CC1,-0.67% (inactive)
4,COC(=O)Nc1nc(CC(=O)Nc2ccccc2OC)cs1,-13% (inactive)
5,Clc1ccc(CN2CCCCCC2)cc1Cl,-4.06% (inactive)
6,CCN(CC)c1ccc(C=NNC(=O)c2c[nH]c3ccccc23)cc1,16.7% (inactive)
7,COc1cc2nc(N(CCN(C)C)C(=O)c3ccc(S(=O)(=O)N(C)Cc4ccccc4)cc3)sc2cc1OC,24% (inactive)
8,CCc1ccc2nc(Nc3nc4ccc(NC(C)=O)cc4s3)sc2c1,2% (inactive)
9,COCCN1CCCc2ccc(NS(=O)(=O)CCc3ccccc3)cc21,34% (active)
10,O=C(Nc1ccccc1-c1ccc(=O)[nH]n1)c1ccncc1,-12% (inactive)
11,Cc1nc2ccccc2c(=O)n1-c1ccc(F)c(NC(=O)c2ccccc2Cl)c1,3% (inactive)
12,Cc1oc(-c2ccc(Cl)cc2)cc1C(=O)Nc1ccc(S(N)(=O)=O)cc1,-10% (inactive)
13,Cc1ccc2c(Cl)c(C(=O)NCCCn3ccnc3)sc2c1,9.4% (inactive)
14,COC(=O)c1sccc1S(=O)(=O)N1C2CCCC1COC2,-5% (inactive)
15,O=C(Oc1ccccc1[N+](=O)[O-])N(c1ccccc1)c1ccccc1,39% (active)
16,CCOc1ccc2nc(N(CCN(C)C)C(=O)c3ccc(S(=O)(=O)N4CCC(C)CC4)cc3)sc2c1,29% (inactive)
17,O=C(CN1C(=O)COc2ccc(Cl)cc21)Nc1ccc(N2CCOCC2)cc1,-6.86% (inactive)
18,Cc1ccc2nc3sc(Nc4ccc(C)c(Cl)c4)nn3c(=O)c2c1,-4% (inactive)
19,Oc1ccc(C=NNC(=S)Nc2cccnc2)c(O)c1O,100% (active)
20,CC(C)C(=NNC(=O)Nc1ccccc1)c1ccccc1,-2.11% (inactive)
21,Cn1nnc2c(N3CC(C(=O)Nc4ccc5cn[nH]c5c4)C3)ncnc21,2% (inactive)
22,COc1ccc(C)cc1NC(=O)Cc1csc(NS(=O)(=O)c2ccccc2)n1,6% (inactive)

row,SMILES,inhibition
1,c1ccc(Cc2nnc(-c3ccc4c(c3)OCCO4)o2)cc1,-10% (inactive)
2,CN(C)CCCN(C(=O)c1ccccc1)c1nc2c(F)cc(F)cc2s1,5% (inactive)
3,COC(=O)/C=C1\SC(=NNC(=O)c2ccccc2)NC1=O,-6.67% (inactive)
4,CCSc1ccccc1C(=O)N1CCN(c2ncnc3c2nnn3C)CC1,-12% (inactive)
5,Cc1cc(F)ccc1S(=O)(=O)N1CCCOC1CNC(=O)C(=O)NCCC1=CCCCC1 (stereo not drawn),2.41% (inactive)
6,CCN(c1ccc(NC(=O)COC(=O)CCc2nc3ccccc3n2-c2ccccc2)cc1)C(C)C,55.2% (active)
7,Cc1cc(NC(=O)CSc2nnc(-c3ccc(Cl)s3)o2)no1,43.9% (active) and 1% (inactive)
8,COc1cc(OC)cc(-c2noc(-c3cc(-c4cc(C)ccc4C)n[nH]3)n2)c1,-13% (inactive)
9,CCOC(=O)c1c(NC(=O)CSc2nnc(CN3CCOCC3)n2C)sc2c1CCCC2,-3.23% (inactive)
10,O=C(Nc1ccc(OC(F)(F)F)cc1)C(=O)Nc1ccccc1[N+](=O)[O-],4% (inactive)
11,CC(C)Oc1ccc(C(=O)Nc2cc(=O)n(C)c(=O)n2C)cc1,-9.4% (inactive)
12,O=C(c1cc2n(n1)CCCO2)N1CCN(Cc2cccnc2)CC1,-17% (inactive)
13,CCCS(=O)(=O)N1CCc2ccc(NC(=O)c3ccc(Br)o3)cc2C1,-14% (inactive)
14,Cc1cc2cc3c(N)[nH]nc3nc2cc1C,-6.78% (inactive)
15,Cc1ccccc1OCC(=O)NCCS(=O)(=O)N1CCN(Cc2ccccc2)CC1,-5% (inactive)
16,Cc1cc(-c2nnc(NC(=O)C(C)C)o2)nn1C,-2% (inactive)
17,O=C(Oc1cccc(C(=S)N2CCOCC2)c1)c1cccc(Cl)c1,45.9% (active)
18,Cc1nc2oc(-c3ccccc3)nc2cc1NC(=O)c1cc(=O)c2ccccc2o1,-8% (inactive)
19,CC(C)C(NC(=O)c1ccc([N+](=O)[O-])cc1)c1nc2ccccc2[nH]1 (stereo not drawn),-6% (inactive)
20,Cc1cccc2[nH]c(COc3ccc(F)cc3)nc12,-4% (inactive)
